From PubChem BioAssay (NCATS) come the findings set out here.

Molecules are shown by their SMILES. Inconclusive results are not listed. Calls of active or inactive are those of the source. Calls come from the whole dose curve; as a rule, active = well fitted cell-killing curve with a large enough effect; inconclusive = small, poorly fitted or top-dose-only effect, or effect the other way; inactive = flat fitted curve, though single readings scatter. Where a SMILES comes first, the peptide text is derived from it. The star is where a group is joined. PhAc = O=C(Cc1ccccc1)*
% is set by controls: 0 for no effect and ±100 for the full control effect.

This test deals with Hek293T. Description: Primary qHTS to identify gynecologic anti-cancer compounds using libraries of approved drugs and bioactive compounds (AID 1345084). Note: nearly all actives have a fitted effect of over 55% in size. The following applies: Gynecologic cancer cell panel viability, ATPlite luminescence, 48 h, control line for the selectivity index; series mostly up to 57.5 µM; activity change, negative = cytotoxicity: at the top concentration. The gist of the method: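 Cytotoxicity screen measuring ATP content by luciferase luminescence. Each compound is applied at five concentrations for 48 h at 37 C with 5% CO2.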
As for `COC1CC(O[C@H]2CC[C@@]3(C)C(=CC[C@]4(O)C3[C@H](O)[C@@H](O)[C@]3(C)[C@@H]([C@H](C)O)CC[C@@]34O)C2)OC(C)C1OC1CC(OC)C(OC2CC(OC)C(OC3OC(C)C(OC4OC(CO)C(O)C(O)C4O)C(OC)C3O)C(C)O2)C(C)O1` (some centres undefined), the activity change, negative = cytotoxicity was 8.49% [at 11.6 µM] (inactive).
Under `C=C1CCC2[C@](C)(CO)CCC[C@@]2(C)[C@@H]1CCC1=CCOC1=O` (some centres undefined) stands 9.27% [at 38.5 µM] (inactive); under `C=C1CCC[C@]2(C)CC[C@@](O)(C(=C)C(=O)O)C[C@@H]12`, -6.8% (inactive).
For `CC1CC(=O)[C@]2(O)C(C(=O)OCCc3ccc(O)cc3)=CO[C@@H](O[C@@H]3O[C@H](CO)[C@@H](O)[C@H](O)[C@H]3O)[C@H]12` (some centres undefined) the value was -16% [at 25.3 µM] (inactive); for `COC(=O)C1=COC(O[C@@H]2O[C@H](CO)[C@@H](O)[C@H](O)[C@H]2O)[C@@H]2[C@@](C)(O)[C@@H](OC(=O)/C=C/c3ccccc3)C[C@]12O` (some centres undefined), -0.193% [at 25.3 µM] (inactive).
Under `CCC[C@H](N[C@@H](C)C(=O)N1[C@H](C(=O)O)C[C@@H]2CCCC[C@@H]21)C(=O)O` stands 0.834% (inactive); under `CC1OC(OC2C(OC(=O)[C@]34CCC(C)(C)C[C@H]3C3=CCC5[C@@]6(C)CC[C@H](OC7OC(C(=O)O)C(O)C(O)C7O)C(C)(C)C6CC[C@@]5(C)[C@]3(C)CC4O)OC(CO)C2O)C(O)C(O)C1OC1OCC(O)C(O)C1O` (some centres undefined), 3.77% [at 11.6 µM] (inactive).
Take `CCOC(=O)CNC(=O)[C@@H]1CCCN1C(=O)Cc1ccccc1` (PhAc-Pro-Gly-OEt): the “activity change, negative = cytotoxicity” value was -1.47% (inactive).
On to `C/C(=C\CC[C@H](CO)[C@@H]1CC[C@]2(C)C3=C(CC[C@@]12C)[C@@]1(C)CCC(=O)C(C)(C)C1CC3)C(=O)O` (some centres undefined), for which the “activity change, negative = cytotoxicity” value is 15.8% [at 25.3 µM] (inactive).
In the case of `C=C1CCC2C(C)(C)CCC[C@]2(C)[C@H]1CC/C(C)=C/C(=O)O` (some centres undefined), the “activity change, negative = cytotoxicity” value is 17.7% (inactive).
On to `COCC1OC(OC(C)(C)C2CCC3(C)C=C(C4CCC5C4(C)CC(O)C4OC(C(C)(C)O)CCC45C)CCC3O2)C(NC(C)=O)C(O)C1O` (centres undefined), for which the “activity change, negative = cytotoxicity” value is -1.58% [at 25.3 µM] (inactive).
Turning to `C=C1CCC2[C@](C)(CCC[C@]2(C)C(=O)O)[C@H]1CC/C(C)=C/C(=O)OC` (some centres undefined), the “activity change, negative = cytotoxicity” value was -0.297% [at 38.5 µM] (inactive).
For `COC(=O)c1c(CC=C(C)C)c(OC2OC(CO)C(O)C(O)C2O)c2ccccc2c1OC1OC(CO)C(O)C(O)C1O` (centres undefined) the value was 1.88% [at 25.3 µM] (inactive).
For `O=C(Cc1ccccc1)OC[C@H]1O[C@H](O[C@H]2O[C@H](CO)[C@@H](O)[C@H](O)[C@H]2O)[C@H](O)[C@@H](O)[C@@H]1O` the value was -0.853% [at 25.3 µM] (inactive); for `CC1=C2C[C@H]3OC(=O)[C@H](O)[C@@]4(O)[C@@H](C)[C@@H](O)[C@H](O)C([C@@]2(C)[C@H](O)[C@@H](O)C1)[C@@]34C` (some centres undefined), -0.319% [at 38.5 µM] (inactive); for `CC1CC(=O)C2=C(O1)OC1(C)CCC3C(C)(C)C4OC4C(=O)C3(C)C1C2` (centres undefined), 12.2% [at 38.5 µM] (inactive).
Under `COc1ccnc(CCc2nc3ncccc3[nH]2)c1` stands 5.26% (inactive).
`C/C(=C/CO)CC[C@H]1[C@]2(C)C[C@H](O)CC(C)(C)[C@H]2CC[C@]1(C)O`: the “activity change, negative = cytotoxicity” value is 1.34% [at 38.5 µM] (inactive).
Under `COc1c2c(c(C)c3c1C(=O)OC3)OC1(C)CC(O)C34OC(O)(CCC3(C)C1C2)OC4(C)C` (centres undefined) stands -15.7% [at 25.3 µM] (inactive); under `COC(=O)[C@]1(Cc2ccc(O)c(CC=C(C)C)c2)OC(=O)C(O)=C1c1ccc(O)cc1`, 8.66% [at 25.3 µM] (inactive); under `COc1cnc(-c2ccc(Cn3c(CC(C)(C)C(=O)O)c(SC(C)(C)C)c4cc(OC[C@@H]5Cc6ccccc6N5C(C)=O)ccc43)cc2)nc1`, 3.45% [at 38.5 µM] (inactive).
Consider `CCC(C)C(=O)O[C@H]1C[C@](C)(O)[C@]23OC(C)(C)[C@H](C[C@H](OC(=O)c4ccccc4)[C@]2(COC(C)=O)[C@H]1OC(=O)C(C)CC)[C@H]3OC(C)=O` (some centres undefined), for which the “activity change, negative = cytotoxicity” value is -1.14% [at 25.3 µM] (inactive).
`CC1CC2(O)OC(=O)C3=C2C(CCC3)[C@@]12C[C@@H](c1ccoc1)OC2=O` (some centres undefined): the “activity change, negative = cytotoxicity” value was -13.5% [at 38.5 µM] (inactive).
For `COc1cc(C(C)=O)ccc1O[C@@H]1O[C@H](CO)[C@@H](O)[C@H](O)[C@H]1O` the value was 0.273% [at 38.5 µM] (inactive); for `COC(=O)C1=COC(OC2OC(CO)C(O)C(O)C2O)C2C(C)C(OC(C)=O)C(OC(=O)c3ccccc3)C12` (centres undefined), 3.56% [at 25.3 µM] (inactive).
As for `COc1ccnc2[nH]cc(C(=O)C(=O)N3CCN(C(=O)c4ccccc4)CC3C)c12` (centres undefined), the “activity change, negative = cytotoxicity” value is -4.56% (inactive).
For `C[C@@H]1O[C@@H](O[C@H]2[C@H](O)[C@@H](O)[C@H](OC[C@H]3O[C@@H](OC(=O)[C@]45CCC(C)(C)C[C@H]4C4=CCC6[C@@]7(C)C[C@@H](O)[C@H](O)[C@@](C)(CO)C7[C@H](O)C[C@@]6(C)[C@]4(C)CC5)[C@H](O)[C@@H](O)[C@@H]3O)O[C@@H]2CO)[C@H](O)[C@H](O)[C@H]1O` (some centres undefined) the value was -2.97% [at 11.6 µM] (inactive); for `O=C(CC1CC(c2ccc(F)cc2F)=NO1)N1CCOCC1` (centres undefined), -0.096% (inactive); for `COC(=O)C1=CO[C@@H](O[C@@H]2O[C@H](CO)[C@@H](O)[C@H](O)[C@H]2O)[C@@H]2[C@@H](C(=O)O)CC[C@H]12`, -4.14% [at 25.3 µM] (inactive).
For `C[C@@H]1O[C@@H](OC2C(CO)OC(OCC3OC(OC(=O)[C@]45CCC(C)(C)CC4C4=CCC6[C@@]7(C)CC[C@@H](O)[C@](C)(C(=O)O)C7CC[C@@]6(C)[C@]4(C)CC5)C(O)C(O)C3O)C(O)C2O)[C@H](O)[C@H](O)[C@H]1O` (some centres undefined) the value was 5.6% [at 11.6 µM] (inactive).
For `OC[C@H]1O[C@@H](OC[C@H]2O[C@@H](OCc3ccccc3)[C@H](O)[C@@H](O)[C@@H]2O)[C@H](O)[C@@H](O)[C@@H]1O` the value was 3.58% [at 25.3 µM] (inactive); for `COC1OC(O)C2(CCC3(O2)C(C)CC2OC(=O)C4(C)CCCC3(C)C24)C1O` (centres undefined), 1.45% [at 38.5 µM] (inactive); for `C=C1C(OC(C)=O)C(=O)C2C(C)(C)C(O)CCC2(C)C1CC(OC(C)=O)/C(C)=C/COC(C)=O` (centres undefined), -9.31% [at 25.3 µM] (inactive).
For `C/C(=C\CO)CC/C=C(\C)C(=O)O[C@@H]1O[C@H](CO)[C@@H](O)[C@H](O)[C@H]1O`, the “activity change, negative = cytotoxicity” value was -0.696% [at 38.5 µM] (inactive).
For `CC(=O)c1c(C)cccc1O[C@@H]1O[C@H](CO)[C@@H](O)[C@H](O)[C@H]1O` the value was -1.24% [at 38.5 µM] (inactive).
Under `CC(=O)O[C@@H]1C=C2[C@H](CC[C@@]3(C)[C@@]2(O)CC[C@H]2Cc4c([nH]c5ccccc45)[C@@]23C)O[C@@H]1C(C)(C)O` stands 6.43% [at 25.3 µM] (inactive); under `C=CC1(C)CC=C2C(CCC3C(C)(C(=O)O)CCCC23C)C1` (centres undefined), -2.09% (inactive); under `CC(C)c1ccc2c(c1)C(=O)CC1C(C)(C(=O)O)CCCC21C` (centres undefined), 2.56% [at 38.5 µM] (inactive).
For the compound `CC(C)CC(=O)O[C@@H]1O[C@H](CO)[C@@H](O[C@H]2O[C@H](C)[C@@H](N[C@H]3C=C(CO)[C@@H](O[C@H]4O[C@H](CO)[C@@H](O[C@H]5O[C@H](CO)[C@@H](O[C@H]6O[C@H](CO)[C@@H](O)[C@H](O)[C@H]6O)[C@H](O)[C@H]5O)[C@H](O)[C@H]4O)[C@H](O)[C@H]3O)[C@H](O)[C@H]2O)[C@H](O)[C@H]1O`, the activity change, negative = cytotoxicity was 4.85% [at 11.6 µM] (inactive).
